Measurements from PubChem BioAssay AID793 (The Scripps Research Institute Molecular Screening Center, 2007).
Where “and” joins values, the source holds several entries; their conditions need not be identical. Equal entries are not always repeated. About 1,400 (1%) of roughly 140,000 compounds were called active. Rule as the data show it: active = inhibition above about 17%; inactive = the rest. The full list was thinned out, with actives kept by preference. The source holds several records for some structures; these can differ, active in one and inactive in another.

Each compound was assayed against Neuropeptide Y receptor type 2 (Homo sapiens) (UniProt P49146) (assay: blockers of human neuropeptide Y Y2 receptor – cell-based, primary screen (AID 793;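 also: 0% = vehicle with agonist challenge and 100% = reference antagonist with challenge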)). Details: NPY-Y2 expressing cells, antagonist mode; at 2.7 µM; stronger effect = higher value.
Chain of Neuropeptide Y receptor type 2 (Homo sapiens) (P49146 whole entry, looked up): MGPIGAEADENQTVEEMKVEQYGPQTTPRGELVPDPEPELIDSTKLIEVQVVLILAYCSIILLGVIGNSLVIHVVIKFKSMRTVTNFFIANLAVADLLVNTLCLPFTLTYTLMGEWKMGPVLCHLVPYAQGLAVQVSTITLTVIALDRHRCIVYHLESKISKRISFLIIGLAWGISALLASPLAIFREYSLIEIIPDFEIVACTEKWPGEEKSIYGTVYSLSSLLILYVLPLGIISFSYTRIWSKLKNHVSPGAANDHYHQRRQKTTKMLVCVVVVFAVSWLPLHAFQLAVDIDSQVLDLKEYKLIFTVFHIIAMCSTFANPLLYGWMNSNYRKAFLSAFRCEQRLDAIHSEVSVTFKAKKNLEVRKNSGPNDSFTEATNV

SMILES	inhibition
COc1ccc(C(=O)CSc2nnc(COc3ccccc3)n2Cc2ccco2)cc1	16.4% (inactive)
O=C1CC(c2ccccc2)CC(O)=C1C=NCCN1CCOCC1 (centres undefined)	0.58% (inactive)
CCN(CC)c1ccc(C2C3CCCCC3(O)CCN2CC(=O)Nc2ccccc2)cc1 (centres undefined)	5.72% (inactive)
Cc1cc2c(c(=O)n1C)C(C(C)C)C(C#N)=C(N)O2 (centres undefined)	-0.27% (inactive)
O=C(CCN1C(=O)c2ccccc2C1=O)Nc1ccncc1	1.5% (inactive)
CC1CCCN(CCOCCOc2ccccc2-c2ccccc2)C1 (centres undefined)	10.5% (inactive)
Nc1nonc1-c1nc2ccccc2n1CCC(=O)O	3.2% (inactive)
N=c1n(Cc2ccc(Cl)cc2)c2ccccc2n1CC(O)c1ccco1 (centres undefined)	18.4% (active)
CCC1=NN(C(=O)Cc2ccc([N+](=O)[O-])cc2)C(O)(c2ccc(Br)cc2)C1 (centres undefined)	4% (inactive)
C/C(=N\Nc1ncc(Cl)cc1Cl)c1ccc(S(=O)(=O)NCc2ccco2)cc1	2.79% (inactive)
CCc1nc(Nc2ccc3nccnc3c2)c2oc3ccccc3c2n1	-2.05% (inactive)
N=c1n(CCc2ccccc2)c2ccccc2n1Cc1ccccc1F	23.1% (active)
CCNc1ccc(C(=O)OCC(=O)N2c3ccccc3NC(=O)C2(C)C)cc1[N+](=O)[O-]	0.27% (inactive)
Cc1cnc(NC(=O)CSc2nnc(-c3ccc(Cl)cc3Cl)n2N)s1	0.61% (inactive)
CC(C)(C)NC(=O)NC(=O)COC(=O)Cn1c(C(F)(F)F)nc2ccccc21	6.71% (inactive)
COc1ccc(CCn2nnnc2C(c2ccccc2)N2CCN(C)CC2)cc1OC (centres undefined)	5.97% (inactive)
N=c1c2c(-c3ccccc3)c(-c3ccccc3)n(Cc3ccccc3)c2ncn1CCCO	72.4% (active)
COCCNC(=O)c1onc(CSc2cccc(C)c2)c1C(=O)O	5.73% (inactive)
O=C(Nc1cn(-c2ccccc2)nc1-c1ccccc1)c1ccccc1	9.26% (inactive)
CCCCOc1ccc(C(=O)NCc2ccncc2)cc1	-1.04% (inactive)
Cc1ccc(C(CC(=O)O)Nc2nc(N3CCCCC3)nc(N3CCCCC3)n2)cc1 (centres undefined)	1.53% (inactive)
O=C(CC1CCCCC1)Nc1c2c(nn1-c1ccc(F)cc1)CS(=O)(=O)C2	21.6% (active)
C/C(=N\NC(=O)CNC(=O)C(c1ccccc1)c1ccccc1)c1ccc(C)cc1	1.86% (inactive)
CCN(c1ccc(NC(=O)COC(=O)CCc2nc3ccccc3n2-c2ccccc2)cc1)C(C)C	-0.2% (inactive)

SMILES	inhibition
CCN1CCC2(CC1)N=C(c1ccc(F)cc1)C(=S)N2C(=O)c1ccc(C)cc1	1.56% (inactive)
Cc1cccc2cc(CN(Cc3cccs3)C(c3nnnn3C3CCCC3)C(C)C)c(=O)[nH]c12 (centres undefined)	11% (inactive)
O=C(c1cncc(Br)c1)N1CCN(c2ccc([N+](=O)[O-])cc2)CC1	0.95% (inactive)
CCOC(=O)NCc1ccc2c(c1)OCO2	4.28% (inactive)
N#Cc1ccc(N2Cc3ccccc3/C2=N/C(=O)Nc2ccc(Cl)cc2)cc1	108% (active)
Cc1ccc(NC(=O)CCOc2ccccc2)cc1S(=O)(=O)Nc1ccccc1Cl	0.14% (inactive)
Cc1cccc2cc(CN(Cc3ccc4c(c3)OCO4)Cc3nnnn3C3CCCC3)c(=O)[nH]c12	-0.14% (inactive)
CCC/C=C(\CCC)C(NC(=O)Cc1ccccc1)c1ccc(C(=O)OC)cc1 (centres undefined)	20.7% (active)
COc1ccccc1Oc1ccc(N/C=C2/CCCC2=O)cc1	2.93% (inactive)
CC(C)N1C(=O)N(c2ccccc2)C(C)(O)CC1(C)C (centres undefined)	-1.03% (inactive)
Cc1ccc(C)c2[nH]c(=O)c(CCNC(=O)c3cccs3)cc12	2.37% (inactive)
Cc1ccccc1N1CCN(CCCOc2ccc3c(C)cc(=O)oc3c2)CC1	22.1% (active)
COc1ccc(C(CC(=O)O)NC(=O)Cc2ccccc2)cc1 (centres undefined)	0.31% (inactive)
O=C(NCc1cccnc1)c1ccc(CS(=O)(=O)c2ccc(Br)cc2)o1	-0.12% (inactive)
CN(C)CCNC(=O)/C(=C/c1cccc([N+](=O)[O-])c1)NC(=O)c1ccccc1	1.28% (inactive)
COc1cccc(-c2ccc(C#N)c(SCC(=O)NCCc3ccc(Cl)cc3)n2)c1	18.3% (active)
COc1ccc(C2c3c(C)nn(-c4ccccc4)c3NC(=O)N2c2ccccc2)cc1 (centres undefined)	0.06% (inactive)
C/C(N)=C(/C#N)C(=O)COC(=O)c1cc(-c2ccc(C)cc2)nc2ccccc12	-0.91% (inactive)
COc1ccc(-c2noc(CSc3ccc(C)cc3)n2)cc1	16.5% (inactive)
CCOC(=O)C1=C(C)NC(=O)NC1c1ccccc1 (centres undefined)	0.94% (inactive)
CN1CCN(C(=O)Cn2c(C(F)(F)F)nc3ccccc32)CC1	-1.96% (inactive)
Cc1nn(CC(=O)Nc2ccc(N(C)C)cc2)c(C)c1[N+](=O)[O-]	-0.15% (inactive)
Cc1ccc(S(=O)(=O)NCCSc2ccccc2)cc1[N+](=O)[O-]	13.3% (inactive)
COc1cc(C(=O)Nc2oc(-c3ccccc3)c(-c3ccccc3)c2C#N)cc(OC)c1OC	0.05% (inactive)

SMILES	inhibition
CCOC(=O)c1ccc(N/C(=N/S(=O)(=O)c2ccccc2)c2ccccc2)cc1	0.02% (inactive)
O=c1c2ccccc2nc2n1C1(CCCCC1)Cc1ccccc1-2	21.2% (active)
Cc1ccc(S(=O)(=O)N2CCN(CC(=O)N/N=C/c3ccc(Br)s3)CC2)cc1	-1.25% (inactive)
CCC[C@@H]1C[C@@]1(CCC)[C@@H](NC(=O)c1ccccc1)c1ccc(C(=O)OC)cc1	6.17% (inactive)
Cc1ccc(Sc2cc(N3CCOCC3)nc(-c3ccccc3)n2)cc1	-0.14% (inactive)
Cc1ccc2[nH]cc(CCNC(=O)c3ccc([N+](=O)[O-])cc3)c2c1	-0.38% (inactive)
O=C(Oc1ccccc1)Oc1ccc2c(c1)oc(=O)c1ccccc12	23.1% (active)
Nc1nonc1-c1nc2ccccc2n1Cc1ccc(F)cc1	18.1% (active)
Cc1cccc(N2Cc3ccccc3C2=NC(=O)c2ccc(Cl)nc2)c1	1.24% (inactive)
Cn1c(=N)n(CC(O)c2ccccc2)c2ccccc21 (centres undefined)	6.24% (inactive)
CC1(C)C(C=C(Cl)Cl)C1C(=O)N(Cc1ccc(Cl)cc1)C1CCS(=O)(=O)C1 (centres undefined)	5.56% (inactive)
Cc1ccc(N(NC(=O)C(C)(C)O)C(=O)c2ccccc2)cc1C	2.31% (inactive)
Cc1ccc(OCC(=O)Nn2cnc3ccccc32)cc1	2.86% (inactive)
O=C(CC(O)(C(F)(F)F)C(F)(F)F)Nc1ccc(Cl)c(Cl)c1	24.4% (active)
CCCCC1S/C(=N/N=C/c2cccs2)NC1=O (centres undefined)	2.47% (inactive)
CCOc1ccccc1NC(=O)CCc1ccc(C)o1	1.25% (inactive)
CCCCOC(=O)Nc1sc2nc(C)cc(C)c2c1-n1cccc1	4.45% (inactive)
Cc1ccc(O)c(CNc2nc3ccccc3n2C)c1	-2.2% (inactive)
CCCOc1ccc(C(=O)C(CCC(CNCC)C(=O)c2ccc(OCCC)cc2)CNCC)cc1 (centres undefined)	30.9% (active)
COc1ccc(/C=N/N=C/c2c[nH]c(=O)c(C#N)c2Nc2ccccc2)cc1	3.81% (inactive)
COc1cccc(NC(=O)Cc2ccc(C)cc2)c1	3.66% (inactive)
c1ccc(-c2oc3ncnc(N4CCOCC4)c3c2-c2ccccc2)cc1	4.38% (inactive)
CC(C)n1c(C(O)c2ccccc2)nc2ccccc21 (centres undefined)	1.4% (inactive)
COc1ccccc1Nc1ncnc2c1oc1ccccc12	19.4% (active)

SMILES	inhibition
Cc1cccc(NC(=O)/C=C/c2ccc3c(c2)OCO3)n1	3.73% (inactive)
COc1ccc(NC(=O)c2cccc(NC(=O)c3ccco3)c2)c(OC)c1	3.21% (inactive)
COc1ccc(C(=O)Nc2c(Cl)cc(Cl)cc2C(=O)N2CCC(C)CC2)cc1	3.91% (inactive)
O=C(OC1CCOC1=O)c1cccc(S(=O)(=O)Nc2ccc(F)cc2)c1 (centres undefined)	2.56% (inactive)
C/C(=N\NS(=O)(=O)c1ccc(Br)cc1)c1cccs1	3.39% (inactive)
Cc1nc(SCc2ccc(F)cc2)c([N+](=O)[O-])[nH]1	6.36% (inactive)
CC(C)C(c1nnnn1CCc1ccccc1)N1CCN(C(=O)c2ccco2)CC1 (centres undefined)	3.59% (inactive)
CCC(C)(C)NC(=O)c1cc([N+](=O)[O-])ccc1N1CCCCC1	0.52% (inactive)
O=C(COC(=O)Cn1cnc2ccccc21)Nc1cccc2c1C(=O)c1ccccc1C2=O	4.37% (inactive)
Cc1ccc(C(=O)N/C(=C/c2cccnc2)C(=O)O)cc1	2.3% (inactive)
CCCC(O)(CCC)C(=O)NN(C(=O)CCl)c1cccc(C)c1	8.32% (inactive)
O=C(NCCN1CCOCC1)c1cc(Sc2cccc(Cl)c2)nc2ccccc12	3.17% (inactive)
Cc1ccc2c(c1)C(c1ccccc1)N(C(=O)c1ccc(S(=O)(=O)N3CCOCC3)cc1)CC(=O)N2 (centres undefined)	0.56% (inactive)
C=CCNC(=O)CCCOc1cccc(C)c1	1.38% (inactive)
CSCc1ccc(C(=O)Nc2cc(C)cc(C)c2)cc1	3.07% (inactive)
CC(=O)Oc1ccc2c(C)c(CC(C)O)c(=O)oc2c1 (centres undefined)	2.41% (inactive)
CCCC(=O)Nc1cccc(NC(=S)NC(=O)C(C)Oc2ccc(Cl)cc2Cl)c1 (centres undefined)	0.34% (inactive)
O=C(CC(=O)N/N=C\c1cccc(Cl)c1Cl)NCc1ccccc1	13.3% (inactive)
COc1ccc(CCNC(=O)CSc2nc(-c3ccc(OC)c(OC)c3)ccc2C#N)cc1	4.73% (inactive)
Cc1ccc(C(=O)C[n+]2cc(-c3ccccc3)n3c2CCCCC3)cc1	13.7% (inactive) and 24.1% (active)
Cc1ccc(NC(=O)NC(=O)CSc2nnc(-c3ccc(OC(F)F)cc3)n2N)c(C)c1	0.74% (inactive)
CCCCC(O)(CCCC)C(=O)NN(C(=O)CCl)c1ccccc1	21.9% (active)
